Test results from PubChem BioAssay (NCI).
The panel holds about 83,000 compounds, 20% with a hit somewhere; the sample as a whole holds those more often.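 Results are percent growth after 48 hours of single-concentration exposure. 100 means growth as in untreated cells, lower positive values show inhibition; negative values down to -100 show cell death.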 Values without a mark were called inactive. How the source made its calls: active means growth percent below 10; inactive means the rest.

tested on: HCT-15 colon; test: NCI-60 one-dose screen, 48 h (100 = growth as untreated, 0 = no growth, -100 = all killed); conditions: 10 µM unless noted

SMILES	growth
COc1ccc(Sc2ccc3[nH]c(=O)nc(N)c3c2)cc1	103%
CCN1C(=O)C2(Nc3ccccc3S2)c2cc(C)ccc21 (stereo not given)	101%
CCOC(=O)c1cn2c3c(cc(F)cc3c1=O)C(CC)c1ccccc1C2 (stereo not given)	57.8%
Cc1nn(CC(=O)O)c2c1C(=O)CC(C)(C)C2	102%
O=C1/C(=C/c2ccc(Oc3ccccc3)cc2)N=C(c2ccccc2)N1CCc1cccs1	92.4%
COc1cccc(C2C3=C(COC3=O)N(CCO)c3cc4c(cc32)OCO4)c1 (stereo not given)	18.2%
COc1ccc2c(c1)c(=O)oc1c(C)c(OCC(C)=O)ccc12	86.7%
CC1=C(C/C=C(\C)CCC[C@H](C)CCC[C@H](C)CCCC(C)C)C(=O)c2ccccc2C1=O	104%
O=S(=O)(OCCO)c1ccccc1	103%
COc1ccc(-c2nc3sccn3c2/C=C/C(=O)c2cc(OC)c(OC)c(OC)c2)cc1OC	22%
Cc1nc(NN)c([N+](=O)[O-])c(NN)n1	105%
COc1cc(/C=C2\C(=O)N(c3c(Cl)cccc3Cl)c3ccccc32)cc(OC)c1O	30.7%
COc1cc(C2C3=C(COC3=O)N(CCO)c3cc4c(cc32)OCO4)cc(OC)c1O (stereo not given)	44.8%
COc1ccccc1CNCCCCCCCCCCCCN1C(=O)c2ccc3c4c(ccc(c24)C1=O)C(=O)N(CCCCCCCCCCCCNCc1ccccc1OC)C3=O	77.7%
CCCCCCCCCCCCCCCC[N+]1(C)CCOCC1	40.4%
